# Results: PubChem BioAssay (EPA / NIEHS)
# Active and inactive are the calls of the source. Rule for the calls: active = hit-call score of the fitted dose curve at least 0.9, where 1 is the maximum; inconclusive = response in the unintended direction; inactive = score below 0.9.
# Target: Androgen Receptor/SRC-1 Co-activator, AR (gene 367) (UniProt P10275)
# Test: OT_AR_ARSRC1_0960: Odyssey Thera (OT) 16-hour HEK293T Protein-Complementation Assay for Androgen Receptor/SRC-1 Co-activator (AID 2283353);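 note: actives raise the signal above DMSO so potency reflects increased AR and SRC-1 complex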
# Method: OT_AR_ARSRC1_0960 is a cell-based, single-readout assay that uses HEK293T, a human kidney cell line, with measurements taken at 16 hours after chemical dosing in a 384-well plate.OT_AR_ARSRC1_0960 is one of one assay component(s) measured or calculated from the OT_AR_ARSRC1_0960 assay. It is designed to make measurements of protein fragment complementation, a form of binding reporter, as detected with fluorescence intensity signals by Protein-fragment Complementation technology.Data from the assay component OT_AR_ARSRC1_0960 was analyzed into 1 assay endpoint. This assay endpoint, OT_AR_ARSRC1_0960, was analyzed in the positive analysis fitting direction relative to DMSO as the negative control and baseline of activity. Using a type of binding reporter, measures of receptor for gain-of-signal activity can be used to understand the binding at the pathway-level as they relate to the gene AR. Furthermore, this assay endpoint can be referred to as a primary readout, because the performed assay has only produced 1 assay endpoint. To generalize the intended target to other relatable targets, this assay endpoint is annotated to the nuclear receptor intended target family, where the subfamily is steroidal.
# Protein-fragment complementation assay, or PCA, is a method for the identification and quantification of protein-protein interactions. In the PCA, the proteins of interest ("bait" and "prey") are each covalently linked to fragments of a third protein (e.g. DHFR, which acts as a "reporter"). Interaction between the bait and the prey proteins brings the fragments of the reporter protein in close proximity to allow them to form a functional reporter protein whose activity can be measured. The OT AR / SRC-1 assay assessed androgen receptor chemical interactions using a rapidly maturing, intensely fluorescent mutant of YFP known as Venus, rationally dissected into two separate fragments. […] Fusion constructs were transfected into HEK293T cells with a (Gly4Ser)2 linker between the AR/SRC-1 and YFP fragment genes to facilitate complementation when interacting proteins bring fragments into close proximity. The construct is stably expressed in HEK293T cells. […] Images were acquired on an Evotec Opera at 2 wavelengths (488 and 635nm), and the ratio of fluorescence in the nucleus relative to fluorescence in the cytoplasm (N/C Ratio) in the 488nm channel was calculated for a minimum of 400 cells per image. Both agonists and antagonists of the AR receptor induce nuclear translocation to varying degrees. […] The OT AR/SRC-1 assay was also run for 16 hours (see description for OT_AR_ARSRC1_0960).
# Androgen Receptor/SRC-1 Co-activator, AR (gene 367), sequence (P10275 whole entry, looked up): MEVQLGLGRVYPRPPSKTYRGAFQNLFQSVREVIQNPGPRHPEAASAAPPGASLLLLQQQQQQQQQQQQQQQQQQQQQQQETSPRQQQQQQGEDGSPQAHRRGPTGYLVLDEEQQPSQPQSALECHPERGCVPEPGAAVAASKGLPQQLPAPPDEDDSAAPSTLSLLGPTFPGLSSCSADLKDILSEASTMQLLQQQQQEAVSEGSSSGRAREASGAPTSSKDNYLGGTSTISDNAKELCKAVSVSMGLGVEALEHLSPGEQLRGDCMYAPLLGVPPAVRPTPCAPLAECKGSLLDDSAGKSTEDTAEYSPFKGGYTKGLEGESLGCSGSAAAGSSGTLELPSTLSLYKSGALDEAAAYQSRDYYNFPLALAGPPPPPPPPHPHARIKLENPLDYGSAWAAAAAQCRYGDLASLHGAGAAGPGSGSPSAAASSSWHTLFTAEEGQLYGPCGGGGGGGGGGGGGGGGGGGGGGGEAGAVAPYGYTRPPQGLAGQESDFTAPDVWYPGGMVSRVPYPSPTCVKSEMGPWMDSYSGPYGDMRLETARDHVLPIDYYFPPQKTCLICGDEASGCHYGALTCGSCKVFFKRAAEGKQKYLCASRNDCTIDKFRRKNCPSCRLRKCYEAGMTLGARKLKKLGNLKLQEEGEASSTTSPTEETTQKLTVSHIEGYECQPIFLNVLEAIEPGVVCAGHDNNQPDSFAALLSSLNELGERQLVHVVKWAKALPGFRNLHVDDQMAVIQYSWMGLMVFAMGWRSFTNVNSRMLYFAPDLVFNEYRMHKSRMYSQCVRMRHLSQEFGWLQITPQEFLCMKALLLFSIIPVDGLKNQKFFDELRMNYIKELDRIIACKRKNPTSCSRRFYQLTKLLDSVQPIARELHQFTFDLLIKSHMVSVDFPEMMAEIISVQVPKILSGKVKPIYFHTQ
Structure (SMILES),outcome,AC50
CCCCOC(=O)c1ccccc1,inactive,
CCCCCCCCCCCCCCCCOS(=O)(=O)O,inactive,
CCCCCCOC(=O)CC(CC(=O)OCCCCCC)(OC(=O)CCC)C(=O)OCCCCCC,inactive,
COc1cc(C(C)C)c2c(c1)S(=O)(=O)N(COc1cc(=O)n3cccc(OCCN4CCCCC4)c3n1)C2=O,,10.6 µM (active)
CCc1cccc(CC)c1N,inactive,
C=CCc1cc(S(=O)(=O)c2ccc(O)c(CC=C)c2)ccc1O,,69.1 µM (active)
OCCOCCOCCO,inactive,
COCc1nnc(-c2ccc[n+]([O-])c2)n1-c1c(Cl)c(Cl)cc2[nH]c(=O)c(=O)[nH]c12,inactive,
Cc1nc(-c2ccccn2)ncc1C(=O)Nn1cc(C)c2cc(F)ccc21,inactive,
CCN(CC)C(=S)SSC(=S)N(CC)CC,,59.6 µM (active)
COc1cc2c(c(OC)c1OC)-c1ccc(OC)c(=O)cc1[C@@H](NC(C)=O)CC2,,0.133 µM (active)
CCCCC(CC)C(=O)OCCOCCOCCOC(=O)C(CC)CCCC (stereo not drawn),inactive,
OCc1ccccc1,inactive,
